According to PubChem BioAssay AID1458 (National Center for Advancing Translational Sciences (NCATS), 2008):
Out of some 210,000 compounds screened, about 5,900 (2.8%) were called active. A call without a number means that no potency is given here. Inconclusive results (about 5%) are left out. Calls come from the whole dose curve; as a rule, active = well fitted activation curve with a large enough effect; inconclusive = small, poorly fitted or top-dose-only effect; inactive = no such curve, though single readings can be large or run the other way. The full list was thinned out, with actives kept by preference.

assay: qHTS Assay for Enhancers of SMN2 Splice Variant Expression; conditions: HEK293 SMN2-luciferase splicing reporter, luminescence, 30-36 h; series mostly up to 46.1 µM; note: nearly all actives have a fitted effect of over 55% in size
Excerpt: NIH Chemical Genomics Center [NCGC] NIH Molecular Libraries Probe Production centers Network [MLPCN] MLPCN Grant: R03 MH084179-01 Assay Submitter (PI): Elliot Androphy NCGC Assay Overview: Spinal muscular atrophy (SMA) is caused by insufficient levels of the survival motor neuron protein SMN. The SMN locus on chromosome 5q13 contains two inverted copies of SMN called SMN1 and SMN2 which are 99% identical at the amino acid level. SMN1 is a fully functional protein and SMN2 skips exon 7 90% of the time. Skipping of exon 7 produces non-functional protein product. 10% of the SMN2 protein includes exon 7 and is fully functional. In the SMA disease state, mutations in the SMN1 locus are the cause of the disease state. Because only 10% of SMN2 is of the fully functional form, it is not sufficient to overcome the deficiency produced by the loss of the SMN1 product. A therapy that either increase the amount of SMN2 product made or to increase the inclusion of exon 7 has been proposed for the treatment of SMA. We have designed an assay to identify small molecules that can increase the amount of functional SMN2 product by appending a luciferase reporter gene after the native SMN2 gene, such that inclusion of exon 7 in the expressed product places the luciferase sequence in frame, thus generating functional luciferase enzyme.
NCGC Assay Protocol Summary: This screen utilizes a luciferase reporter gene assay, combining the promoter and splicing based cassettes in tandem with the major portion of the native SMN2 cDNA, and then transfected into HEK293 cells. Compounds that increase luciferase signal presumably enhance expression of the functional SMN2 splice variant. Passaging media contained DMEM w/ glutamax (+phenol red) 10% FCS, 1x pen/strep, 200 ug/ml hygro, 1x sodium pyruvate. Assay media contained DMEM w/ glutamax (-phenol red) 10% FCS, 1x pen strep, 1x pyruvate Sequence, Parameter, Value, Description (1) Cells, […], 2000 cells/well, 1536 TC treated White solid bottom plate (2) Time, 10-12 hours, 37C 5% CO2 (3) Compound, 23 nl, MLSMR Library (4) Control Compound, 23 nL, Sodium butyrate st 4.5mM (final) conc (5) Time, 30-36 hours, 37C 5% CO2 (6) Reagent, 3 ul, One Glo (TM) from Promega (7) Time, 5-15 minutes, Room temp (8) Detector, Viewlux: luminescent read, 60 second integration, high speed 2x binning Keywords: Spinal muscular atrophy, SMA, SMN2, high throughput screening, MLSMR, MLPCN, NIH Roadmap, qHTS and NCGC
Potency is the fitted concentration of half-maximal effect.

| SMILES | Potency |
| --- | --- |
| Cn1c(=O)c2c(nc(SCC(=O)Nc3ccc(F)cc3)n2Cc2ccccc2)n(C)c1=O | inactive |
| Cc1c(NC(=O)Nc2ccccc2)cccc1[N+](=O)[O-] | inactive |
| NC(=O)c1sc(-c2ccsc2)cc1N | inactive |
| CCOc1ccc(Nc2oc(/C=C/c3ccc(F)cc3)nc2C#N)cc1 | inactive |
| O=C(C1CCCN(S(=O)(=O)c2cccc3nonc23)C1)N1CCN(c2ccccc2F)CC1 (stereo not given) | inactive |
| CC(C)CC(=O)N/C(N)=N/c1nc2ccccc2s1 | 11.2 µM (active) |
| CCC(=O)N1CCc2cc(S(=O)(=O)CCC(=O)N3CCN(c4ccccc4F)CC3)ccc21 | inactive |
| COc1cc(OC)c(C2C=C(C(=O)O)Nc3ncnn32)cc1OC (stereo not given) | inactive |
| COc1ccc(CNC(=O)CS(=O)Cc2nc(-c3cccc(C)c3)oc2C)cc1 (stereo not given) | inactive |
| O=C(c1cccc(C(=O)N2CCc3ccccc32)n1)N1CCc2ccccc21 | inactive |
| Cc1ccc(NC(=O)C(Cc2ccccc2)NS(=O)(=O)c2ccc3c(c2)oc(=O)n3C)cc1C (stereo not given) | inactive |
| Cc1ccc2nc(/C(C#N)=C/c3ccc(-c4ccc(C(=O)OC(C)C)cc4)o3)[nH]c2c1 | 11.2 µM (active) |
| COc1c(Cl)cc(C(=O)Nc2ccc(Cl)cn2)cc1Cl | inactive |
| COc1cccc(C(=O)NNC(=O)c2ccccc2Br)c1 | inactive |
| Brc1ccc(-c2noc(-c3ccccc3)n2)o1 | 11.2 µM (active) |
| CC(C)c1ccc(NS(=O)(=O)c2ccc3[nH]cc(C(=O)NC4CCCC4)c(=O)c3c2)cc1 | inactive |
| O=c1[nH]c(CN2CCOCC2)nc2cc(Cl)ccc12 | inactive |
| O=C(Cn1c(=O)n(Cc2cccs2)c(=O)c2cccnc21)Nc1ccc(F)cc1 | inactive |
| S=C(Nc1ccc(Br)cc1Cl)NC1CCN(Cc2ccccc2)CC1 | inactive |
| COCCNC(=O)C(c1ccc(C)o1)N(Cc1ccccc1)C(=O)Cn1nnc2ccccc21 (stereo not given) | inactive |
| CCOc1cc(NC(=O)c2ccccn2)c(OCC)cc1NC(=O)c1ccc(OC)cc1 | inactive |
| Cc1ccnc(NC(=O)c2ccoc2C)c1 | 15.8 µM (active) |

| SMILES | Potency |
| --- | --- |
| O=C(NCc1cccnc1)c1cccc(-c2cc3ccccc3oc2=O)c1 | inactive |
| CC(C)c1ccc(C2CC(=O)N3CN(C4CCCCC4)CSC3=C2C#N)cc1 (stereo not given) | inactive |
| CCN(CC)C(=O)c1sc2nc(-c3ccccc3)ccc2c1N | 7.94 µM (active) |
| CC(C)Cn1c(=O)c2ccccc2n2c(CCC(=O)N3CCN(c4cccc(Cl)c4)CC3)nnc12 | inactive |
| CN(c1ccc(C(=O)NCCC2=CCCCC2)cc1)S(C)(=O)=O | 11.2 µM (active) |
| COC(=O)CSc1nc(C)c2ccc(OC)cc2n1 | inactive |
| OC(COc1ccc2ccccc2c1)Cn1cncn1 (stereo not given) | inactive |
| CCCN(CCC)C(=O)C(Cc1ccccc1)NS(=O)(=O)c1ccc2c(c1)c(=O)n(C)c(=O)n2C (stereo not given) | inactive |
| COc1ccc(N2CCN(C(=O)c3cn(C)c4ccc(S(=O)(=O)N5CCOCC5)cc4c3=O)CC2)cc1 | inactive |
| COc1ccc(C(=O)Cc2cnn(-c3ccccc3)c2)c(O)c1 | 17.8 µM (active) |
| Cc1ccc(C)c(Cn2c(=O)n(CCC(=O)NCc3ccc4c(c3)OCO4)c(=O)c3sccc32)c1 | inactive |
| COc1ccc(-c2nc3ccccc3o2)cc1NC(=O)c1cc([N+](=O)[O-])ccc1N1CCOCC1 | inactive |
| COc1ccccc1NC(=O)CSc1oc(-c2ccco2)nc1S(=O)(=O)c1ccc(Br)cc1 | inactive |
| O=c1oc2ccccc2cc1-c1cn(-c2ccccc2)c(=S)[nH]1 | inactive |
| Cc1ccc(-c2noc(CN3CCN(Cc4ccccc4)CC3)n2)cc1 | inactive |
| COc1cccc(C(=O)Nc2ccc(N3CCCC3)cc2)c1 | 8.91 µM (active) |
| COc1cccc(OCC(=O)NNC(=O)c2cnccn2)c1 | inactive |
| COc1cc(CN(CC2CCCO2)C(=O)c2ccccc2F)cc(OC)c1OC (stereo not given) | inactive |
| Cc1ccc(C)c(N2CCN(Cc3nnc(-c4ccccc4)o3)CC2)c1 | inactive |
| CCOc1ccc(-c2nonc2NC(=O)c2oc3ccc(CC)cc3c2C)cc1 | inactive |
| CCc1nn(CCCC(=O)NC(C)c2ccccc2)c(=O)c2cc3occc3n12 (stereo not given) | inactive |
| Cc1cc2nc(-c3ccc(NC(=O)c4cccnc4)cc3)oc2cc1C | 12.6 µM (active) |

| SMILES | Potency |
| --- | --- |
| O=c1c(-c2ccccc2)coc2c(CN3CCOCC3)c(O)ccc12 | inactive |
| O=C(NCCc1ccccc1)c1ccc2c(c1)N(Cc1ccccc1)C(=O)c1ccccc1S2(=O)=O | inactive |
| CCc1ccccc1NC(=O)c1ccc2c(c1)CCN2S(C)(=O)=O | inactive |
| Cc1ccc(-c2nnc3c4ccccc4c(C)nn23)cc1NC(=O)c1cccc(Br)c1 | inactive |
| Cc1ccc(NC(=O)CNCc2ccccn2)cc1S(=O)(=O)N(C)C | inactive |
| O=C(CSCc1ccccc1)N1CCc2ccccc21 | 12.6 µM (active) |
| COc1ccc(-c2nn3c(-c4ccccc4)nnc3s2)cc1OC | inactive |
| O=C(NCc1ccc2c(c1)OCO2)c1ccc(Cl)s1 | inactive |
| O=C(OCc1ccc(Br)cc1)c1cccc(-c2nnc(-c3ccccc3)o2)c1 | 2.24 µM (active) |
| COc1ccc(CN2C(=O)C(NC(=O)c3cccc(C)c3)(C(F)(F)F)N=C2c2ccccc2)cc1 (stereo not given) | inactive |
| COc1ccccc1CNC(=O)CCCCn1c(=O)c2ccccc2n(CC(=O)Nc2cc(Cl)ccc2C)c1=O | inactive |
| COc1ccc(C)cc1Nc1nc(-c2c(C)[nH]c3ccccc23)cs1 | inactive |
| Cc1ccc(C)c(CN2C(=O)c3ccccc3S(=O)c3ccc(C(=O)N4CCOCC4)cc32)c1 (stereo not given) | inactive |
| COc1ccc(-c2csc(NC(=O)COC(=O)c3ccc(Br)o3)n2)cc1 | 0.794 µM (active) |
| COc1ccc(OC)c(Nc2nc(-c3ccc(O)c(O)c3)cs2)c1 | 17.8 µM (active) |
| CCCS(=O)(=O)c1c(Nc2ccccc2C)sc(C(=O)c2ccccc2)c1N | inactive |
| CCOc1ccc(NC(=O)c2c(NC(=O)Cc3ccccc3)sc3c2CCCCC3)cc1 | inactive |
| COc1ccc(NC(=O)c2ccc3oc(=O)c(S(=O)(=O)c4ccc(F)cc4)cc3c2)c(OC)c1 | inactive |
| Cc1ccc(S(=O)(=O)N(Cc2nc(-c3ccc(Cl)cc3)no2)C2CCCCC2)cc1 | inactive |
| Cc1cccc(NC(=O)CSc2nc3c(oc4ccccc43)c(=O)n2-c2ccc(F)cc2)c1 | inactive |
| O=C(O)c1ccc(NC(=O)C2CCCCC2)cc1 | inactive |
